From PubChem BioAssay (NCI)
About 83,000 compounds went through this panel and 20% of them were active in at least one assay; those are over-represented in the sample as a whole.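 Negative percent growth values reflect cell death: -40 means 40% of the cells present at the start died, and -100 means all died.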 A number with no mark means an inactive call. Active and inactive are the calls of the source. Rule for the calls: active = growth percent below 10; inactive = the rest.

Tests used:
Test in all cases: NCI-60 one-dose screen, 48 h (100 = growth as untreated, 0 = no growth, -100 = all killed)
Conditions in all cases: 10 µM unless noted
[1] = system: SR leukemia
[2] = system: OVCAR-8 ovarian
[3] = system: OVCAR-5 ovarian
[4] = system: OVCAR-4 ovarian
[5] = system: SK-OV-3 ovarian
[6] = system: IGROV1 ovarian
[7] = system: OVCAR-3 ovarian
[8] = system: T-47D breast
[9] = system: BT-549 breast
[10] = system: SW-620 colon
[11] = system: HCT-116 colon
[12] = system: HCC-2998 colon
[13] = system: KM12 colon
[14] = system: NCI/ADR-RES ovarian
[15] = system: MDA-MB-435 melanoma
[16] = system: MCF7 breast
[17] = system: HS 578T breast

Nc1nc2c(nnn2Cc2ccc(Cl)c(Cl)c2)c(=O)[nH]1
growth [1]: 92% | growth [2]: 98.5% | growth [3]: 95.5% | growth [4]: 112% | growth [5]: 97.4% | growth [6]: 100% | growth [7]: 106% | growth [8]: 84.3% | growth [9]: 99.4% | growth [10]: 99.9% | growth [11]: 104% | growth [12]: 116% | growth [13]: 90.2%

Nc1ccc2c(c1Br)Cc1ccccc1-2
growth [1]: 93.6% | growth [2]: 98.6% | growth [3]: 94.6% | growth [4]: 98.6% | growth [6]: 108% | growth [7]: 99.1% | growth [14]: 100% | growth [8]: 87.8% | growth [9]: 89% | growth [15]: 110% | growth [10]: 98.1% | growth [16]: 51% | growth [11]: 98.2% | growth [12]: 99.1% | growth [13]: 103%

O=c1c2c(=NCCCN3CCCC3)cc3c(=O)n(CCCN4CCCC4)c(=O)c4c(NCCCN5CCCC5)cc(c(O)n1CCCN1CCCC1)c2c4-3
growth [1]: 3.03% (active) | growth [2]: 5.37% (active) | growth [3]: -0.86% (active) | growth [5]: -6.65% (active) | growth [6]: -30.3% (active) | growth [7]: -21.8% (active) | growth [17]: -16.5% (active) | growth [14]: 51.1% | growth [8]: -6.25% (active) | growth [9]: -29.9% (active) | growth [15]: -62.4% (active) | growth [10]: -3.24% (active) | growth [16]: 0.241% (active) | growth [11]: 2.72% (active) | growth [12]: -43.1% (active)

Cc1[nH]cnc1/C=C1\SC(N2CCCCC2)=NC1=O
growth [1]: 97.7% | growth [2]: 105% | growth [3]: 107% | growth [5]: 108% | growth [6]: 100% | growth [7]: 124% | growth [17]: 120% | growth [14]: 106% | growth [8]: 104% | growth [9]: 105% | growth [15]: 108% | growth [10]: 107% | growth [16]: 108% | growth [11]: 106% | growth [12]: 101% | growth [13]: 114%

O=C(O)C1C(c2ccccc2)c2ccccc2C(O)C1CO (stereo not given)
growth [1]: 99.6% | growth [2]: 103% | growth [3]: 101% | growth [4]: 108% | growth [5]: 94.9% | growth [7]: 134% | growth [14]: 109% | growth [8]: 115% | growth [9]: 103% | growth [15]: 116% | growth [10]: 106% | growth [16]: 97% | growth [11]: 101% | growth [12]: 106% | growth [13]: 117%

CN(C)CCCN=c1cc2c(=O)n(CCCN(C)C)c(=O)c3c(NCCCN(C)C)cc4c(O)n(CCCN(C)C)c(=O)c1c4c3-2
growth [1]: 6.3% (active) | growth [2]: 5.35% (active) | growth [3]: 0.732% (active) | growth [5]: -4.23% (active) | growth [7]: -39.1% (active) | growth [14]: 52.2% | growth [8]: -1.16% (active) | growth [9]: 37% | growth [15]: -52.8% (active) | growth [10]: -14.6% (active) | growth [16]: 0.771% (active) | growth [11]: -29.7% (active) | growth [12]: 13.8% | growth [13]: 3.01% (active)

O=C(CC1Sc2ccccc2NC1=O)NNc1cccc(Cl)c1Cl (stereo not given)
growth [1]: 61% | growth [2]: 82.7% | growth [3]: 80.6% | growth [4]: 88.1% | growth [5]: 70.2% | growth [6]: 82.1% | growth [7]: 81.7% | growth [14]: 96.7% | growth [9]: 89.1% | growth [15]: 95.4% | growth [10]: 87.3% | growth [16]: 92.4% | growth [11]: 87% | growth [12]: 88.5% | growth [13]: 82.7%

CC[C@@H](C)/C=C(C)/C=C/C(=O)c1c(O)c(-c2ccc(O)cc2)cn(OC2CC(=O)CCC(C)OC(=O)CC2O)c1=O (stereo not given in full)
growth [1]: 7.95% (active) | growth [2]: 17.5% | growth [3]: 53.8% | growth [6]: 4.73% (active) | growth [7]: 18.7% | growth [17]: 35.1% | growth [14]: 5.21% (active) | growth [8]: 25.8% | growth [9]: 14.6% | growth [15]: 12.4% | growth [10]: 22.9% | growth [16]: 21.7% | growth [11]: 18.5% | growth [12]: 8.22% (active) | growth [13]: 19.8%

C(=C1c2ccccc2-c2ccccc21)c1ccncc1
growth [1]: 9.55% (active) | growth [2]: 64.1% | growth [3]: 81% | growth [4]: 57.1% | growth [5]: 75.5% | growth [7]: 5.44% (active) | growth [17]: 49.5% | growth [14]: 4.8% (active) | growth [8]: 72.2% | growth [9]: 38.6% | growth [15]: -21.7% (active) | growth [10]: 17.1% | growth [16]: 18.8% | growth [11]: 16.4% | growth [12]: 66.6% | growth [13]: 18.5%

COc1cccc(/C=N\NC(=O)c2ccncc2)c1O
growth [1]: 21% | growth [2]: 58.7% | growth [3]: 67% | growth [4]: 31.7% | growth [5]: 56.8% | growth [7]: 13.6% | growth [14]: 25.3% | growth [8]: 28.2% | growth [9]: 49.8% | growth [15]: 83% | growth [10]: 62.5% | growth [16]: 26.5% | growth [11]: 11.6% | growth [12]: 57.2% | growth [13]: 62.6%

COc1ccc(/C=C2/SC(=Nc3c(C)nn(-c4ccccc4)c3N)NC2=O)cc1
growth [1]: 14.9% | growth [2]: 70.2% | growth [3]: 76.2% | growth [4]: 51.9% | growth [5]: 54.2% | growth [7]: -28.9% (active) | growth [14]: 42% | growth [8]: 60.9% | growth [9]: 26.8% | growth [15]: -38.9% (active) | growth [10]: 18.5% | growth [16]: 8.99% (active) | growth [11]: 16.8% | growth [12]: 53.5% | growth [13]: 28.6%

CCCCCN1C(=O)CCC1=O
growth [1]: 107% | growth [2]: 94.4% | growth [3]: 98.2% | growth [4]: 114% | growth [5]: 110% | growth [6]: 110% | growth [7]: 103% | growth [14]: 102% | growth [8]: 95.5% | growth [9]: 103% | growth [15]: 102% | growth [10]: 111% | growth [11]: 105% | growth [12]: 103% | growth [13]: 94.5%

CN1CCN(CCCCCN=c2cc3c(=O)n(CCCCCN4CCN(C)CC4)c(=O)c4c(NCCCCCN5CCN(C)CC5)cc5c(O)n(CCCCCN6CCN(C)CC6)c(=O)c2c5c4-3)CC1
growth [1]: 1.43% (active) | growth [2]: 12.6% | growth [3]: -9.79% (active) | growth [6]: -0.0469% (active) | growth [7]: 3.82% (active) | growth [17]: -2.4% (active) | growth [14]: 110% | growth [8]: 16.5% | growth [9]: 11.4% | growth [15]: -41.5% (active) | growth [10]: 21.9% | growth [16]: -6.01% (active) | growth [11]: 2.16% (active) | growth [12]: 29.1% | growth [13]: 2.69% (active)

Cc1nn(-c2ccccc2)cc1/C=C1\SC(N2CCCCC2)=NC1=O
growth [1]: 8.09% (active) | growth [2]: 81.4% | growth [3]: 103% | growth [5]: 119% | growth [6]: 68.1% | growth [7]: 96.4% | growth [17]: 99.7% | growth [14]: 89.7% | growth [8]: 82.4% | growth [9]: 88.2% | growth [15]: 92% | growth [10]: 79.8% | growth [16]: 55.8% | growth [11]: 46.7% | growth [12]: 94.5% | growth [13]: 103%
